The structures appear in SMILES notation. Screen size: about 6,200 compounds; about 2,900 (47%) were called active. Rule as the data show it: active = inhibition above about 50%; inactive = the rest. The set was probably picked from earlier hits. The list shows a part of the results.

The assay can be described thus: Mycobacterium tuberculosis growth inhibition, primary screen (AID 1259343). As to conditions: inhibition: at 10 µM, stronger effect = higher value; outcome: 10 uM.
Consider `COc1ccccc1/C=C/CN1CCCC(CCC(=O)Nc2cc(Cl)ccc2OC)C1` (stereo not drawn), for which the inhibition (commonly the relative decrease from the control value, in per cent) was 14.3% (inactive). For `NCCOCc1ccc(-c2cc3ccccc3o2)cc1` the value was 15.6% (inactive); for `O=C(NCc1ccco1)C12CC3CC(CC(C3)C1)C2`, 98.1% (active).

In the case of `OCC#CCSc1nnc(-c2ccccc2Br)o1`, the inhibition was 99.2% (active). In the case of `O=S(=O)(Nc1cc(Cl)ccc1Cl)c1ccc(Cl)cc1`, the inhibition is 64.6% (active). `CCc1cc(C=NC2CCCCC2)c(O)s1`: the inhibition is 54.5% (active). Regarding `COc1ccc(Oc2ccc(C(=O)NCCc3cnc[nH]3)cc2)cc1`, the inhibition was 52.5% (active). The same measure for `O=C(Nc1ccc(Oc2ccc(Cl)cc2)c(Cl)c1)c1cc(I)cc(I)c1O`: 101% (active). In the case of `O=C(CCc1nnc(CCc2c[nH]c3ccccc23)o1)N1CCC(c2ccccc2Cl)C1` (stereo not drawn), the inhibition was 33.4% (inactive). Consider `O=C(CN1CCCc2cc(F)ccc21)NCc1ccco1`, for which the inhibition is 44% (inactive). The same measure for `CC(C)c1ccc(Nc2cc3c(cn2)cc(-c2cccnc2)n3C)cc1`: 47.9% (inactive); for `Cc1cc(=O)[nH]c(-n2nc(C)cc2NC(=O)c2ccccc2)n1`: 101% (active); for `CC(=NN=c1sc2ccccc2n1C)c1ccccc1Br`: 11.9% (inactive). As to `CCNC(=O)NC(=O)C(C)Sc1nnc(Nc2ccc(C)cc2)s1` (stereo not drawn), the inhibition is 99.2% (active). With `COc1c2ccccc2nc2occc12`, the inhibition is 89.7% (active). The same measure for `CCCc1cc(=O)[nH]c(-n2nc(C)cc2NC(=O)Cc2ccc(OC)c(OC)c2)n1`: 98.9% (active); for `Cc1ccc(CCC2CCN(C(C)C(=O)Nc3ccc(S(N)(=O)=O)cc3)CC2)cc1` (stereo not drawn): 3.86% (inactive); for `O=C(COc1c(F)c(F)cc(F)c1F)c1ccc[nH]1`: 65.2% (active).

`CCc1ccc(C2=CC(c3ccc(Br)cc3)n3nnnc3N2)cc1` (stereo not drawn): the inhibition was 76.2% (active).

In the case of `COc1cccc(C(=O)Nc2cc(C)nn2-c2nc(C)c(C)c(=O)[nH]2)c1OC`, the inhibition was 7.56% (inactive). On to `CCN(CC(=O)Nc1ccc(C#N)cc1)C1CCCCC1`, for which the inhibition is -29.6% (inactive). As for `OCC1(CCOc2ccccc2)CCN(Cc2cc3ccccc3o2)CC1`, the inhibition is 28.8% (inactive). The same measure for `O=C(NCCCOCc1ccccc1)c1cc(Cl)c[nH]1`: 77.7% (active); for `CCN1CCN(c2c(CN(C(=O)Nc3ccc(SC)cc3)C(C)C)c(C)nn2-c2cccc(F)c2)CC1`: 74.4% (active); for `CC(O)c1cnc(-c2ccc(Br)cc2)s1` (stereo not drawn): 35.9% (inactive). For `Fc1ccc(C2=CC(c3ccc4c(c3)OCO4)n3nc(C(F)(F)F)nc3N2)cc1` (stereo not drawn), the inhibition was 74.3% (active). The same measure for `COc1ccc(-c2nc(Nc3ccc(F)cc3)c3ccccc3n2)cc1`: 26.9% (inactive). In the case of `CC(C)(C)c1ccc(C2=NC(=Cc3ccc4c(c3)OCO4)C(=O)O2)cc1`, the inhibition is -19.9% (inactive). On to `Cc1ccc(-c2ccc(=O)n(Cc3ccccc3)n2)cc1`, for which the inhibition was 24% (inactive). Turning to `Cn1c(=NN=C2CC3CC=CC23)sc2ccccc21` (stereo not drawn), the inhibition was 102% (active).

`CCCCOc1ccc(C(=O)Nc2cc(C)nn2-c2nc(CCC)cc(=O)[nH]2)cc1`: the inhibition was 101% (active). `N#Cc1ccc(C(=O)Nc2ccccc2N2CCCCCC2)cc1`: the inhibition was 39.7% (inactive). For `CC(C)NC(=O)CC1(C(=O)Nc2ccc(-c3ccccc3)cc2)CCCC1` the value was 91.1% (active); for `N[C@@H](CCCCNC(=O)c1cccnc1)C(=O)NNc1ccc(Cl)cc1`, 95.5% (active); for `N#Cc1c(F)cccc1NCCNc1nc2ccccc2o1`, -5.14% (inactive). `C=Cc1ccc(CSc2nccn(-c3ccc(C)cc3)c2=O)cc1`: the inhibition was 95.7% (active). For `CCCN(CCC)C(=O)c1nn(-c2ccccn2)c2nccc(-c3cccs3)c12`, the inhibition was 41.7% (inactive). As for `CN1CC(=O)N(CCCC(=O)Nc2ccc(OCc3ccccc3)cc2)C1=O`, the inhibition is 93.5% (active). Regarding `CCC(C)n1nccc1NC(=O)c1n[nH]c2ccccc2c1=O` (stereo not drawn), the inhibition was 3.7% (inactive). As for `N#Cc1ccc(NC(=O)NCc2ccn(-c3ccccc3)n2)cc1`, the inhibition is 32.1% (inactive).

As to `Cn1cnnc1SCC(=O)Nc1ccc2oc3ccccc3c2c1`, the inhibition is 76.7% (active).

As to `Brc1ccc(NCc2ccsc2)cc1`, the inhibition was 47.5% (inactive). Turning to `CCOc1ccc2nc(NC(=O)c3ccc(C)o3)sc2c1`, the inhibition was 25.2% (inactive). Turning to `CSc1nnc(SCc2cc(C)no2)s1`, the inhibition is 27.2% (inactive). Consider `Cc1cccc(-c2cccc(CNC(=O)c3ccc(=O)[nH]n3)c2)c1`, for which the inhibition is 18.8% (inactive). Take `O=C(c1cc(COc2ccc3c(c2)CCCC3)on1)N1CCCN(c2ncccn2)CC1`: the inhibition was 71.4% (active). Consider `Cc1cc(C)cc(Nc2ncc([N+](=O)[O-])cc2[N+](=O)[O-])c1`, for which the inhibition is 92.8% (active). Consider `COc1cc(C=Nc2ccc3ncccc3c2)cc(OC)c1OC`, for which the inhibition is -5.15% (inactive). Consider `Cc1cc(=O)[nH]c(-n2nc(C)cc2NC(=O)C2CCCC2)n1`, for which the inhibition was 98.1% (active). On to `c1ccc(N2CCC(=NC3=NCCCCC3)N2)cc1`, for which the inhibition was 4.7% (inactive).

On to `Cc1c(Br)c(Nc2ccc(Cl)cc2)nn1C`, for which the inhibition is -14.8% (inactive). In the case of `Cc1cc(=O)[nH]c(-n2nc(C)cc2NC(=O)C2c3ccccc3Oc3ccccc32)n1`, the inhibition is 100% (active). Consider `CCC/C=C/c1cccc(C(=O)NCC)c1`, for which the inhibition was 79.3% (active). `O=C(Cn1nnc(-c2ccccc2Cl)n1)Nc1ccc(I)cc1`: the inhibition is 32.1% (inactive).

For `CNc1nnc(SCc2cccc(Cl)c2)s1`, the inhibition was 23.8% (inactive).

On to `CC(=O)CSc1ncnc2sc3c(c12)CCC(C)C3` (stereo not drawn), for which the inhibition is 2.69% (inactive). As to `CCc1cc(=O)[nH]c(-n2nc(C)cc2NC(=O)c2ccccc2SC)n1`, the inhibition was 99.7% (active). The same measure for `Brc1ccc2nc(CSc3nc4ccccc4s3)cn2c1`: “inactive”. The same measure for `CCc1ccc(Nc2nnc(SCC(=O)NC3CCCC3)s2)cc1`: 100% (active); for `CCCCc1ccc(-n2c(C)c(C)n3c4c(=O)n(CCCO)c(=O)n(C)c4nc23)cc1`: 46.3% (inactive).

For the molecule `CCCCc1ccc(Nc2nnc(SCC(=O)NC3CCCC3)s2)cc1`, the inhibition was 86% (active). For `COc1ccc(-c2ccc(NC(=O)c3cccnc3)c(C)c2)c(OC)c1OC` the value was 40.8% (inactive); for `CCCC(=O)NC(=S)Nc1ccc2nn(-c3ccccc3)nc2c1`, 79.1% (active); for `CC(NC(=O)c1cnsn1)c1cccc(Cl)c1` (stereo not drawn), 42.3% (inactive). With `COC(=O)c1ccc(Cn2ncc(Cl)c(Cl)c2=O)o1`, the inhibition is 75.5% (active). On to `CC(C)CSc1nnc(C2CCCCC2)o1`, for which the inhibition is -1.92% (inactive). Turning to `COc1cccc(-c2ccccc2NC(=O)C2CCN(Cc3cccc(C)n3)CC2)c1`, the inhibition is 99.6% (active). Turning to `CC(C)Cc1noc(Cn2cc(I)cn2)n1`, the inhibition was 91.5% (active). The same measure for `Cc1cc(OCC(O)CN(Cc2ccccc2)C(C)(C)C)ccc1[N+](=O)[O-]` (stereo not drawn): 0.53% (inactive); for `CNc1nc(C)c(C(=O)c2ccc(C)cc2)s1`: 86.1% (active). The same measure for `O=C(NS(=O)(=O)c1cncc(Br)c1)c1ccc(OC(F)(F)F)cc1`: 18.9% (inactive); for `Cc1nn(C(C)(C)C)c(C)c1C(=O)NCC1CCCCCCC1`: 80.2% (active); for `COCCc1noc(C2CC2c2ccc(C)s2)n1` (stereo not drawn): 90.7% (active). Take `O=C(c1cc(F)cc(F)c1)N1CCOC(COc2cccc(C(F)(F)F)c2)C1` (stereo not drawn): the inhibition is 84.5% (active). Consider `CCn1cc(CN2CCC(C(=O)Nc3ccc(Oc4ccccc4F)cc3)CC2)cn1`, for which the inhibition result was “inactive”. As for `COc1ccc(-c2cc(C(F)(F)F)nc(S(C)(=O)=O)n2)cc1`, the inhibition was 101% (active). Regarding `Cc1cc(NC(=O)C2c3ccccc3Oc3ccccc32)n(-c2nc3c(c(=O)[nH]2)CCC3)n1`, the inhibition was -27.3% (inactive). Turning to `CCCN1C(=O)C(=Cc2ccc(OC)cc2OC)SC1=S`, the inhibition was 2.79% (inactive). Regarding `COc1ccc(Cn2c(C3CCCCC3)nc3oc4ccccc4c(=O)c3c2=O)cc1`, the inhibition is -20.8% (inactive). On to `O=[N+]([O-])c1ccc(Sc2ccc([N+](=O)[O-])cc2)cc1`, for which the inhibition was 57.3% (active). For `COc1cc2c(cc1NC(=O)CC(C)=NNC=O)oc1ccccc12` the value was 95.5% (active). Take `CCOC(=O)CC(=O)N1CCC(c2nc(-c3ccc(Cl)cc3)no2)CC1`: the inhibition is 57.3% (active). As to `Nc1ccc(S(=O)(=O)Nc2ccnn2-c2ccccc2)cc1`, the inhibition is 55.2% (active). Take `CCc1cc(C(=O)O)c(NC(=O)c2ccccc2C)s1`: the inhibition is 18.1% (inactive).

On to `CC(C)C(=O)N1CCC1(C)C(=O)Nc1ccc(-n2cccc2)cc1` (stereo not drawn), for which the inhibition is 92.6% (active). For the molecule `CN(Cc1cccc(O)c1)c1nccc(CCC(F)(F)F)n1`, the inhibition is 54.8% (active). Take `COc1ccc(-n2cc(CNCc3ccc4c(c3)OCO4)c(-c3ccccc3Cl)n2)cc1`: the inhibition was 61.7% (active).

Take `CCSc1nnc(SCc2cccc(OC)n2)s1`: the inhibition is 90.4% (active). `Cc1ccc(CSc2nc(CC(=O)NC3CCCC3)cs2)cc1`: the inhibition was 3.98% (inactive). For `C=C(C)CN(CC)c1nc(N)c(C#N)c(C(C#N)Cc2ccc(C)cc2)c1C#N` (stereo not drawn) the value was 21.1% (inactive). Take `CCCc1nc(CN2Cc3ccccc3-c3ccccc3C2)no1`: the inhibition is -15.3% (inactive). In the case of `CC1Cc2cc(-c3cc(CC(=O)NCc4ccco4)no3)ccc2O1` (stereo not drawn), the inhibition was 92.3% (active). With `CCNC(=O)NC(=O)CSc1nnc(Nc2ccc(CC)cc2)s1`, the inhibition was 66.4% (active). For `Cc1cccc(C(=O)N2N=C(c3ccccc3)CC2(O)C(F)(F)F)c1O` (stereo not drawn) the value was 49.1% (inactive); for `Cc1cc(Oc2ccc3c(C4CC4)noc3n2)ccc1F`, 58.7% (active). In the case of `c1ccc(-c2ccc(CCC3CCN(Cc4cccs4)CC3)cc2)cc1`, the inhibition was 43.2% (inactive). For `CC(C)(C)C(=O)NC(=S)NC1=CC2N=C(c3ccncc3)OC2C=C1` (stereo not drawn) the value was 54.2% (active). For the molecule `CC(C)N(C(=O)/C=C/c1c(Cl)cccc1Cl)C(C)C`, the inhibition was 47.8% (inactive). Turning to `COc1ccc(Cc2[nH]n3c(=O)cc(C)nc3c2-c2ccccc2)cc1`, the inhibition was 37.9% (inactive). For the molecule `O=C1C(Cl)=C(Nc2cccc(Br)c2)C(=O)N1Cc1ccc(Br)cc1`, the inhibition was 61% (active). In the case of `CCOC(=O)NCC(=O)N(Cc1ccc(C(F)(F)F)cc1)C1CC1`, the inhibition was -10.5% (inactive).

With `O=C1c2ccccc2-c2nn(CN3CCN(c4ccccc4)CC3)c3cccc1c23`, the inhibition is 31.3% (inactive). For `CCCCNC(=S)NN=Cc1cccs1` the value was 103% (active); for `Cc1cc(NC(=O)COc2ccc(Cl)cc2Cl)n(-c2nc(C)c(C)c(=O)[nH]2)n1`, -28.7% (inactive).

As to `O=c1c2cnc(N3CCOCC3)nc2ccn1-c1ccc(Cl)c(Cl)c1`, the inhibition was 12.3% (inactive). Consider `CC1CCc2c(sc3nc(CN(Cc4ccccc4)CC(O)COCc4ccccc4)[nH]c(=O)c23)C1` (stereo not drawn), for which the inhibition was 17.2% (inactive). With `CCS(=O)(=O)Oc1ccc(CN(C(=O)c2cccc([N+](=O)[O-])c2)C(C)C)cc1`, the inhibition is -14.5% (inactive).

Regarding `O=C(CCCCl)Nc1nc(-c2ccc(F)cc2)cs1`, the inhibition was 12.9% (inactive).
